Assay outcomes (PubChem BioAssay)
Shown are actives, neighbours in structure and some others; about 7.3% of the full set was active somewhere.
ELG1 genotox = induces genotoxicity in HEK293T cells with luciferase-tagged ELG1. HEK293T ELG1-luciferase reporter, luminescence, 16 h. Potency, µM (titrated, usually from 46 µM), for the others: at the top dose activity change, positive = activation, usual class: activators. actives 1.3% (n = 330,000); also: % of control where 0% means no effect; nearly all actives have a fitted effect of over 60% in size
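ELG1-luciferase HEK293T cells, 2,000/well; compound pinned in; 16 hr, 37 °C, 5% CO2; ONE-Glo, 30 min RT; luminescence on CCD imager.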
uPA surface inh = inhibitors of cell surface uPA generation; cell surface uPA generation assay, qHTS; actives 0.31% (n = 330,000); Potency, µM (highest dose often 38.3 µM), for inactives: at the highest dose activity change, negative = inhibition, actives largely listed as inhibitors; active = well fitted inhibition curve with a large enough effect; inconclusive = small, poorly fitted or top-dose-only effect; inactive = no such curve, though single readings can be large or run the other way; tested in mouse RAW 264.7 cells; also: % is scaled to controls: 0 for no effect and ±100 for the full control effect; nearly all actives have a fitted effect of over 55% in size
SMN2 splice enh = increases expression of the SMN2 splice variant. HEK293 SMN2-luciferase splicing reporter, luminescence, 30-36 h. Potency, µM (highest dose often 46.1 µM), for inactives: at the highest dose activity change, positive = activation, usual class: activators. actives 2.8% (n = 210,000). AID 1458; also: % of control where 0% means no effect; nearly all actives have a fitted effect of over 55% in size
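HEK293 cells carry an SMN2 […]–luciferase reporter in which exon 7 inclusion puts luciferase in frame. Cells were plated 10-12 h before compound addition, then incubated 30-36 h at 37C. ONE-Glo luminescence was read; sodium butyrate at 4.5 mM final served as control.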
Rab9 promoter act = activates the Rab9 promoter; Huh7 Rab9 promoter-luciferase reporter, luminescence, 24 h; actives 2.8% (n = 320,000); Potency, µM (highest dose often 9.22 µM), for the others: top-dose activation, negative = inhibition, hits mostly activators; also: % of control where 0% means no effect; nearly all actives have a fitted effect of over 60% in size
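Luminescence from Amplite-detected luciferase (10 minutes, ambient) reports Rab9 promoter activation. Before that, stable Rab9-luciferase Huh7 cells (1500/well, reduced-serum OP-MEM I plus 10% FBS) were exposed to compound for 24 hours at 37C.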
FLuc modulator = inhibits or activates purified firefly luciferase, miR-21 counter-screen; AID 588342; actives 6.9% (n = 360,000); Potency, µM (top dose mostly 57.5 µM), for inactives: at the top dose activity change, negative = inhibition, hits mostly inhibitors; purified FLuc, Km substrates, luminescence inhibition;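 also: plate controls were vehicle for no effect and reference inhibitor for full effect; nearly all actives have a fitted effect of over 55% in size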
Target sequence (P08659 whole entry, looked up): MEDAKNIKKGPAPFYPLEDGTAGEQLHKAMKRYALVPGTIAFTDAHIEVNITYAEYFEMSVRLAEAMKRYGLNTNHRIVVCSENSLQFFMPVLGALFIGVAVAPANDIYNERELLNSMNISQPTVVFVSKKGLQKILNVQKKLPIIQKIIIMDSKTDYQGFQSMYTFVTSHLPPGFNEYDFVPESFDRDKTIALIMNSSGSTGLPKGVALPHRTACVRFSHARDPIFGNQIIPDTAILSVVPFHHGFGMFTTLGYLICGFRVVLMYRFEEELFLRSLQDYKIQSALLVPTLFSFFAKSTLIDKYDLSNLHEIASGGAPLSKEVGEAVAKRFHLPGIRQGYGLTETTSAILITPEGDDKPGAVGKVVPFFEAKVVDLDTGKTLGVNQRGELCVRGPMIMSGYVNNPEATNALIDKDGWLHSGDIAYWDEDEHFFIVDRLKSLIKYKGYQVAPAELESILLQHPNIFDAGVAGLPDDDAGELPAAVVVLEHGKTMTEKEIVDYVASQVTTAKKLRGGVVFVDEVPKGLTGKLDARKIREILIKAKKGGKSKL
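Purified P. pyralis luciferase (10nM final) with 10uM D-luciferin and 10uM ATP (Km levels) in 50mM Tris acetate pH 7.5, 10mM Mg acetate, 0.01% Tween-20, 0.05% BSA; qHTS 6-point titration, ~60 µM downward; luminescence read.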
NPC1 prom act = NPC1 promoter activation; Huh7 NPC1 promoter luciferase reporter, 24 h; Potency, µM (series often up to 9.22 µM), without a hit: at the highest dose activation, usual class: activators; actives 2.4% (n = 320,000); AID 485313; also: % of control where 0% means no effect; nearly all actives have a fitted effect of over 60% in size
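Huh7 cells stably carrying NPC1 promoter–luciferase, plated in Opti-MEM with 10% FBS for 2 h, were exposed to compound in DMSO for 24 h at 37 °C; luciferase reagent was added for 10 min and luminescence read.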
* = called active by the depositor; [ ] = remark or other dose. Unless noted, calls follow the shape of the dose curve; as a rule, active = well fitted curve in the direction sought with a large enough effect; inconclusive = small, poorly fitted or top-dose-only effect, or another doubt; inactive = no such curve, though single readings can be large; an effect the other way counts as inactive or inconclusive. Potency is read from the fitted curve at half-maximal effect.

What do the screens show for `CCC(CO)Nc1ncnc2c1cnn2-c1ccc(Cl)cc1` (centres undefined)?
ELG1 genotox: inconclusive; uPA surface inh: inconclusive; SMN2 splice enh: inconclusive; Rab9 promoter act: 0.32µM*; FLuc modulator: 1.7µM*; NPC1 prom act: 0.45µM*

Results for CCOCCn1ccc2c(OCC(=O)Nc3cccc([N+](=O)[O-])c3)cccc2c1=O ?
FLuc modulator: 1%

How did CC(=O)N1CCC2(CC1)CCN(c1ncccn1)CC2 do in these assays?
SMN2 splice enh: -10%

What do the screens show for `CCCCOC(=O)c1ccc(NC(=O)C2(c3cccs3)CCOCC2)cc1`?
FLuc modulator: -1%

What do the screens show for `Cc1ccc(-c2cn(-c3cccc(Cl)c3)c(S(=O)(=O)CC(=O)Nc3cccc(C)c3)n2)cc1`?
SMN2 splice enh: 16µM*; FLuc modulator: -13%

How did CCCc1nc2ccccc2c(C(=O)OCC(=O)N2CCc3ccccc32)c1CC do in these assays?
ELG1 genotox: -13%; uPA surface inh: -3%; SMN2 splice enh: -51%; Rab9 promoter act: -2%; FLuc modulator: inconclusive; NPC1 prom act: -1%

How did CCCNC(=O)C(Cc1ccc(Br)cc1)NC(=O)c1ccc(C#N)cc1 (centres undefined) do in these assays?
ELG1 genotox: 3%; uPA surface inh: 16%; Rab9 promoter act: -6%; FLuc modulator: 1%; NPC1 prom act: 1%

How did N#Cc1cc2ccccc2nc1SCc1ccccn1 do in these assays?
ELG1 genotox: 7.3µM*; SMN2 splice enh: 11µM*; Rab9 promoter act: 2%; FLuc modulator: 17µM*; NPC1 prom act: -1%

What do the screens show for `O=C(CSc1ncccn1)Nc1ccc2c(c1)OCO2`?
ELG1 genotox: 8%; uPA surface inh: -4%

How did COc1ccc(CNC(=O)CCCn2ccc3cc(S(=O)(=O)N4CCCC4)ccc32)cc1 do in these assays?
ELG1 genotox: -12%; uPA surface inh: inconclusive; Rab9 promoter act: 0%; FLuc modulator: inconclusive; NPC1 prom act: -8%

What do the screens show for `O=C(NCc1ccc2c(c1)OCO2)c1ccc2c(c1)N(Cc1ccc(F)cc1)C(=O)c1ccccc1S2=O` (centres undefined)?
SMN2 splice enh: -4%; FLuc modulator: 0%

Results for COc1cccc(-c2cc(C(=O)N3CCN(c4ncccn4)CC3)c3ccccc3n2)c1 ?
ELG1 genotox: -13%; uPA surface inh: -4%; SMN2 splice enh: 35µM*; Rab9 promoter act: 2%; FLuc modulator: inconclusive; NPC1 prom act: 11%

How did CCOC(=O)c1ccc(NC(=O)CSCC(=O)OCC(=O)c2ccccc2)cc1 do in these assays?
ELG1 genotox: 1%; uPA surface inh: -10%; SMN2 splice enh: -1%; Rab9 promoter act: -9%; FLuc modulator: inconclusive; NPC1 prom act: -2%

What do the screens show for `c1ccc(C(Cc2nc(-c3cccnc3)no2)c2ccccc2)cc1`?
ELG1 genotox: -17%; uPA surface inh: 3%; SMN2 splice enh: -1%; Rab9 promoter act: 0%; FLuc modulator: -3%; NPC1 prom act: -2%

How did O=C(Nc1cccc(-c2nc3ncccc3o2)c1)c1sc2ccccc2c1Cl do in these assays?
ELG1 genotox: -1%; SMN2 splice enh: -5%; Rab9 promoter act: inconclusive; FLuc modulator: 1.3µM*; NPC1 prom act: inconclusive

Results for COc1ccc2nc(-c3ccc(Cl)cc3)cc(C(=O)O)c2c1 ?
ELG1 genotox: 8%; uPA surface inh: -17%; Rab9 promoter act: 1%; FLuc modulator: 8.5µM*; NPC1 prom act: 2%

How did Cc1nc2nc(C)c(CCC(=O)NCc3ccccc3)c(C)n2n1 do in these assays?
SMN2 splice enh: 24%; FLuc modulator: -1%

Results for CCn1c(C)nc2cc(C(=O)NNC(=O)Nc3cccc(Cl)c3)ccc21 ?
ELG1 genotox: -2%; uPA surface inh: 2%; Rab9 promoter act: -10%; FLuc modulator: -16%; NPC1 prom act: -2%

Results for CC1=C(c2ccc(C)c(C)c2)S(=O)(=O)N(Cc2ccc(C(=O)NCc3ccc(C)cc3)cc2)C1=O ?
SMN2 splice enh: 1%; FLuc modulator: 2%

What do the screens show for `C(=N\Nc1nc2ccccc2[nH]1)/C1CCCCC1`?
ELG1 genotox: inconclusive; uPA surface inh: 7%; SMN2 splice enh: 2%; Rab9 promoter act: 15%; FLuc modulator: 3.4µM*; NPC1 prom act: 1%

What do the screens show for `Cc1cc(OCc2nc(-c3cccs3)no2)cc(C)c1Cl`?
ELG1 genotox: 9%; uPA surface inh: 5%; SMN2 splice enh: -6%; Rab9 promoter act: 7%; FLuc modulator: inconclusive; NPC1 prom act: 10%

Results for O=C(N/N=C/c1cccc(Oc2ccccc2)c1)c1ccc(O)cc1O ?
ELG1 genotox: 1%; uPA surface inh: 0%; Rab9 promoter act: 13%; FLuc modulator: 17µM*; NPC1 prom act: 1%

Results for COCCNS(=O)(=O)c1ccc(-c2ccc(S(=O)(=O)NCCOC)cc2)cc1 ?
ELG1 genotox: inconclusive; uPA surface inh: -6%; SMN2 splice enh: 20µM*; Rab9 promoter act: 1µM*; FLuc modulator: 4.3µM*; NPC1 prom act: inconclusive

How did Cn1cc(Br)c(C(=O)NNC(=O)c2ccc(Cl)cc2)n1 do in these assays?
ELG1 genotox: inconclusive; uPA surface inh: 12%; SMN2 splice enh: inconclusive; Rab9 promoter act: 29%; FLuc modulator: 19µM*; NPC1 prom act: 22%

What do the screens show for `CC(=NC1CCCCC1)C1=C(O)c2ccccc2C1=O`?
ELG1 genotox: inconclusive; uPA surface inh: inconclusive; SMN2 splice enh: 16µM*; Rab9 promoter act: 2.8µM*; FLuc modulator: 3.4µM*; NPC1 prom act: 2.8µM*

Results for COc1ccc2nc3sc(C(=O)Nc4ccccc4F)cc3cc2c1 ?
SMN2 splice enh: 3%; FLuc modulator: -12%

How did CC(=O)NS(=O)(=O)c1ccc(NC(=O)c2ccccn2)cc1 do in these assays?
ELG1 genotox: 0%; uPA surface inh: 2%; SMN2 splice enh: 0%; Rab9 promoter act: -18%; FLuc modulator: -4%; NPC1 prom act: -6%

How did COc1ccc(NC(=O)c2cc(Br)ccc2Cl)c([N+](=O)[O-])c1 do in these assays?
ELG1 genotox: 5%; uPA surface inh: -1%; SMN2 splice enh: -10%; Rab9 promoter act: -3%; FLuc modulator: 4%; NPC1 prom act: -3%

Results for C=CCn1c(C)cc(C(=O)COc2ccc(C)nc2[N+](=O)[O-])c1C ?
ELG1 genotox: inconclusive; uPA surface inh: -9%; SMN2 splice enh: -37%; Rab9 promoter act: -4%; FLuc modulator: inconclusive; NPC1 prom act: -1%

How did CCOc1ccccc1/C=C/c1cc(C(=O)O)c2ccccc2n1 do in these assays?
ELG1 genotox: 10%; uPA surface inh: -4%; Rab9 promoter act: 14%; FLuc modulator: 13µM*; NPC1 prom act: 22%

What do the screens show for `CCOCCCNC(=O)c1cccc(OC2CCN(S(C)(=O)=O)CC2)c1`?
ELG1 genotox: inconclusive; uPA surface inh: 0%; Rab9 promoter act: 2.8µM*; FLuc modulator: 11µM*; NPC1 prom act: 3.5µM*
